Records with an inconclusive call do not appear. Active and inactive are the calls of the source. Calls follow the shape of the dose curve; as a rule, active = well fitted inhibition curve with a large enough effect; inconclusive = small, poorly fitted or top-dose-only effect; inactive = no such curve, though single readings can be large or run the other way.

In assay [1] the test system is Zika virus NS2B-NS3 protease (unlinked complex). Description: Primary screen GU Rhodamine qHTS for Zika virus inhibitors: Unlinked NS2B-NS3 protease assay (AID 1347159). Also: nearly all actives have a fitted effect of over 60% in size. The method in brief: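 Noncovalent NS2B hydrophilic domain/NS3 protease complex (25 nM final) in 10 mM Tris-HCl pH 8.0, 0.01% Tween 20, preincubated 15 min with compounds (up to 114 microM), then 1.5 microM Rhodamine110 substrate. Fluorescence change over 15 min fitted to 4-parameter Hill.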

Assay [2] deals with Zika virus NS2B-NS3 protease (linked construct). The assay can be described thus: Primary screen NINDS Rhodamine qHTS for Zika virus inhibitors (AID 1347160). Also: nearly all actives have a fitted effect of over 55% in size. The method in brief:
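Purified NS2B-NS3 protease with the NS2B hydrophilic domain joined by a flexible linker (25 nM) in 10 mM Tris-HCl pH 8.0, 0.01% Tween 20, preincubated 15 min at RT with compound; Rhodamine110 peptide substrate 1.5 µM; fluorescence change over 15 min; 4-parameter Hill fit.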
(qHTS replaces the single test concentration by a dilution series.)
% is scaled to controls: 0 for no effect and ±100 for the full control effect.

With `CON(C)C(=O)N1N=C(c2cc(F)ccc2F)S[C@@]1(CCCN)c1ccccc1`, the Potency entry in assay [1] and in assay [2] was “inactive” throughout.
Turning to `COc1cc(N2CCC(N(C)C)CC2)ccc1Nc1ncc(Cl)c(Nc2ccccc2P(C)(C)=O)n1`, the Potency result in assay [1] and in assay [2] was “inactive” each time.
As to `C[C@@H]1O[C@@H](O[C@H]2[C@H](OC(C#N)c3ccc(O)cc3)O[C@H](CO)[C@@H](O)[C@@H]2O)[C@H](O)[C@H](O)[C@H]1O` (stereo not given in full), the Potency result in assay [1] and in assay [2] was “inactive” throughout.
On to `CC1OC(OC2C(CO)OC(OCC3OC(OC(=O)C45CCC(C)(C)CC4C4=CCC6C7(C)CCC(OC8OC(C(=O)O)C(O)C(OC9OC(CO)C(O)C(O)C9O)C8O)C(C)(C)C7CCC6(C)C4(C)CC5)C(O)C(O)C3O)C(O)C2O)C(O)C(O)C1O` (stereo not given), for which the activity change, negative = inhibition is 16.6% [at 19.1 µM] (inactive) in assay [1] and 9.74% [at 10.7 µM] (inactive) in assay [2].
`COc1cc(C2OCC3C(c4ccc(OC5OC(CO)C(O)C(O)C5O)c(OC)c4)OCC23)ccc1O` (stereo not given): the Potency entry in assay [1] and in assay [2] was “inactive” throughout.

For the origin of these results see PubChem BioAssay (NCATS).
